Only some compounds are listed: those with a hit (about 13% of all), similar ones and a draw of the others.
USP8 inh: inhibitors of human USP8 deubiquitinase; inhibition, % at 20 µM; Ubiquitin carboxyl-terminal hydrolase 8 (Homo sapiens), P40818; purified USP8, Ub-rhodamine cleavage fluorescence, 30 min; hit rate 4.2% among 47,000
USP17 inh: inhibitors of human USP17 deubiquitinase | hit rate 6.5% among 47,000 | inhibition, % at 50 µM | purified USP17, Ub-rhodamine cleavage fluorescence, 3 h | Ubiquitin carboxyl-terminal hydrolase 17-like protein 5 (Homo sapiens), A8MUK1
USP28 block: inhibitors of human USP28 deubiquitinase; hit rate 3% among 47,000; purified USP28, Ub-rhodamine cleavage fluorescence, 30 min; inhibition, % at 25 µM; AID 1645857, 2021; Ubiquitin carboxyl-terminal hydrolase 28 (Homo sapiens), Q96RU2
Target sequence (Q96RU2 whole entry, looked up): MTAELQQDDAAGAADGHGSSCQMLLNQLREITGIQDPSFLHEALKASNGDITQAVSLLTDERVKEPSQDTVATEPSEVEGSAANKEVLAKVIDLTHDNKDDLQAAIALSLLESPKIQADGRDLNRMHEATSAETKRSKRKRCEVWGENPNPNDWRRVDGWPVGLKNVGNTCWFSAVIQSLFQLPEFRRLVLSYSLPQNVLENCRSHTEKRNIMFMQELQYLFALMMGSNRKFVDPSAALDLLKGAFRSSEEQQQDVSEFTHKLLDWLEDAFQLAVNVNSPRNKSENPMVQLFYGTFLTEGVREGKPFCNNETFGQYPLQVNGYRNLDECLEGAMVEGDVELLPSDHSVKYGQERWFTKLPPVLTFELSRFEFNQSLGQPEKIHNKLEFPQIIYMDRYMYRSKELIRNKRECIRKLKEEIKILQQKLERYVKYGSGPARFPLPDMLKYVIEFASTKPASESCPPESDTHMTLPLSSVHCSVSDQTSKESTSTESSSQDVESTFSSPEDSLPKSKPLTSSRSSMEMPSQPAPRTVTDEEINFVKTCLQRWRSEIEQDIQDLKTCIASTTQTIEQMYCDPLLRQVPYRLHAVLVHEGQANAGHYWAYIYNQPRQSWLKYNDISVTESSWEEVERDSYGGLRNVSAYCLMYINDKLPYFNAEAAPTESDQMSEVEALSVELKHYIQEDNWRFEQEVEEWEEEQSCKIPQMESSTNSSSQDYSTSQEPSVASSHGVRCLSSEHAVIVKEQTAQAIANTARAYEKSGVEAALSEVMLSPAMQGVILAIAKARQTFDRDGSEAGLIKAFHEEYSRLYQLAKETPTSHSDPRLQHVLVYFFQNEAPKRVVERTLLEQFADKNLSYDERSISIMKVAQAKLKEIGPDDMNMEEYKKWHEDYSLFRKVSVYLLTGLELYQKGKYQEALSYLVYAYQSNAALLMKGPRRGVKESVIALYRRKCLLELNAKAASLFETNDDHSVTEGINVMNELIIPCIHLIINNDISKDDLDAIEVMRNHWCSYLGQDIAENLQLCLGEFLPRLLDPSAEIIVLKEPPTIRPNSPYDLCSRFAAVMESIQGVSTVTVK
USP30 block: inhibitors of human USP30 deubiquitinase; Ubiquitin carboxyl-terminal hydrolase 30 (Homo sapiens), Q70CQ3; purified USP30, Ub-rhodamine cleavage fluorescence; inhibition, % at 25 µM; hit rate 5.3% among 47,000
An asterisk follows results filed as active; . = no result shown. Rule as the data show it: active = inhibition above about 30%; inactive = the rest.

SMILES | USP8 inh | USP17 inh | USP28 block | USP30 block
CC(=O)c1cccc(S(=O)(=O)N2CCC(C(=O)Oc3ccc(-c4nnco4)cc3)CC2)c1 | 39.4* | 28.3 | 28.6 | 23.1
COc1cccc(OCC(=O)Nc2ccc3c(c2)CCC(=O)N3Cc2ccccc2)c1 | 7.9 | 20.4 | 34.9* | 11.5
CC(=O)c1ccc(N(C(=O)c2ccc(Cl)cc2)c2nc3ccccc3s2)cc1 | 1.6 | -39.2 | -3.6 | -16.1
COc1ccc(CNC(=O)Cc2cccc3ccccc23)cc1OC | 0.0 | 23.7 | 8.3 | 30.0*
Cc1[nH]c2ccccc2c1C(=O)CSc1nnc(-c2cccc(S(=O)(=O)N3CCOCC3)c2)n1-c1ccc(F)cc1 | 20.2 | 18.8 | 0.3 | 1.4
O=C(c1ccccc1)N1CCN2C(=O)N(c3cccnc3)C(=O)C2(Cc2ccccc2)CC1 (stereo unspecified) | 14.4 | 7.4 | 5.6 | 0.0
COc1ccc(OCC(=O)Nc2cc(C)c(O)c(-c3nc4ccccc4o3)c2)cc1 | 0.6 | -2.8 | 2.9 | 14.8
NS(=O)(=O)c1ccc(CCNC(=O)CSc2ncccn2)cc1 | -176.7 | -0.7 | -5.0 | -2.4
COc1ccccc1C1CCN(Cc2c(C)[nH]c3ccccc23)CC1 | -6.6 | 0.3 | 15.9 | 31.0*
CCn1cc(CCCC(=O)NCc2ccccc2C)c2ccccc21 | -6.6 | -2.2 | -6.0 | -18.0
COc1ccc2nc(N3CC(C(=O)Nc4ccc(C(N)=O)cc4)C3)sc2c1 | 14.6 | 64.9* | 32.5* | 61.6*
COc1ccc(NS(=O)(=O)c2ccc(N3CCCC3)c(NC(=O)/C=C/c3ccccc3)c2)cc1 | -208.8 | 36.1* | 20.2 | 22.9
COc1ccc(C(=O)Nc2cc3c4c(c2)C(C)C(=O)N4CCC3)cc1 (stereo unspecified) | 3.3 | 7.5 | 51.7* | -0.1
CC(=O)c1cccc(NC(=O)c2ccc3[nH]c4c(c3c2)CC(C)CC4)c1 (stereo unspecified) | 82.8* | 54.4* | 15.7 | -6.4
CCOc1ccc2c(c1)c(=O)c(C(=O)c1ccccc1)cn2CC(=O)Nc1ccccc1 | 43.5* | 60.2* | -3.3 | -22.4
COc1ccc(-c2cc(C(=O)OCC(=O)Nc3cc(C)on3)c3ccccc3n2)cc1OC | -5.9 | 30.3* | -61.6 | -222.4
CC(C(=O)Nc1cccc2ccccc12)(C(F)(F)F)C(F)(F)F | 9.0 | 6.1 | 0.3 | -17.2
Cc1cccc(OCC(=O)Nc2ccc3c(c2)CCC(=O)N3Cc2ccccc2)c1 | 20.7 | 16.1 | 15.5 | 31.2*
Cc1ccc(S(=O)(=O)Nc2cccc(N3CCCS3(=O)=O)c2)cc1C | -0.6 | -18.5 | 5.3 | -14.3
CCOc1ccccc1-c1nc(-c2cn(Cc3ccc(F)cc3)nn2)no1 | 0.5 | 63.7* | -1.3 | 58.2*
Cc1ccccc1NC(=O)CSc1nnc2ccc(C(=O)NCc3ccccc3)cn12 | 45.3* | 4.6 | -4.2 | 3.1
CCOc1ccccc1NC(=O)c1cc(-c2ccncc2)n[nH]1 | 0.5 | -21.1 | . | .
CCc1ccccc1NC(=O)CN1C(=O)CSc2ncccc21 | -8.5 | -27.3 | -7.7 | -61.8
O=C(Oc1ccccc1)C1CCN(S(=O)(=O)c2ccc3c(c2)OCCCO3)CC1 | 16.0 | 14.3 | 14.2 | 22.9
CC(=O)c1cc(F)ccc1OCc1ccccc1 | 5.6 | 1.4 | 6.9 | 11.1
SMILES | USP8 inh | USP17 inh | USP28 block | USP30 block
Cc1cccc(CCNC(=O)CCc2nnc3n(CCc4ccccc4)c(=O)c4ccccc4n23)c1 | 2.8 | 22.5 | 1.7 | 39.0*
Cc1ccc(Cn2c(=O)c3ccccc3n3c(CCC(=O)N4CCN(c5ccccn5)CC4)nnc23)cc1 | -21.1 | 43.2* | 27.2 | 55.0*
CSc1ccc(CNC(=O)c2nnn3cc(C)[nH]c(=O)c23)cc1 | 0.5 | -15.2 | -12.7 | -13.4
O=C1N[C@@H](Cc2ccccc2)C(=O)N2[C@H]3Nc4ccccc4[C@@]3([C@]34C[C@H]5C(=O)N[C@@H](Cc6ccccc6)C(=O)N5[C@H]3Nc3ccccc34)C[C@@H]12 | 12.2 | 52.9* | 21.8 | 49.5*
CN(C)c1cc(C(=O)NC2CCCCC2)nc2ccnn12 | -3.0 | -0.1 | -8.4 | -18.2
Cc1cnnn1-c1ccc(C(=O)Nc2ccccc2Cl)cc1 | -0.5 | 1.4 | . | .
O=C1Nc2ccc(S(=O)(=O)NCCCO)c3cccc1c23 | 1.0 | 0.4 | 14.3 | 8.4
Cc1cn2nnc(C(=O)Nc3ccc(Cl)c(Cl)c3)c2c(=O)[nH]1 | 96.5* | 2.6 | -9.3 | -16.6
CCOc1cc2c(cc1OCC)C(c1c(OC)ccc3ccccc13)NCC2 (stereo unspecified) | -8.7 | 0.1 | 7.7 | 38.2*
Cc1cn2c3c(=O)n(C)c(=O)n(C)c3nc2n1Cc1cccc2ccccc12 | -79.9 | 7.4 | 10.0 | 48.5*
O=C(NCCCN1CCN(c2ccc(F)cc2)CC1)c1ccc2c(=O)n(CCc3ccccc3)c(=O)[nH]c2c1 | 30.4* | 31.3* | 19.9 | 42.1*
CC(=O)c1ccc(NC(=O)CC(NCc2cccnc2)C(=O)O)cc1 (stereo unspecified) | -6.7 | -4.5 | -10.9 | -0.8
O=C(NCc1ccccc1)c1ccc2nn(CC(=O)N3CCc4ccccc4C3)c(=O)n2c1 | 12.2 | -6.8 | -9.4 | -13.4
Cc1ccc(-c2cc3nc(Nc4ccc(C(N)=O)cc4)ccn3n2)cc1 | 71.4* | . | -21.8 | -108.2
O=C(C1CCOC1)N1CCC2(CC1)CN(c1cccnc1)c1ccccc12 (stereo unspecified) | -13.1 | . | 26.3 | 49.3*
COc1ccc(OCCCn2c(CNC(=O)c3ccco3)nc3ccccc32)cc1 | 15.8 | 40.7* | 8.8 | 48.2*
CCc1nc(N2CCCC2=O)sc1C(=O)N1CCN(c2cccc(OC)c2)CC1 | 1.1 | 0.0 | -0.1 | 1.0
O=C(NC1CCS(=O)(=O)C1)c1ccc(N2CCOc3ccc(Cl)cc32)s1 (stereo unspecified) | -8.0 | 39.9* | 5.8 | 0.8
CCN1C(=O)[C@H]2CN(S(C)(=O)=O)C[C@H]2C12CCN(C(=O)NCc1ccccc1C)CC2 | -8.7 | -0.7 | 7.5 | 9.9
Cc1cc(C)c(C#N)c(SCc2nc(N)nc(Nc3ccccc3)n2)n1 | -5.9 | -9.2 | . | .
Cn1c(=O)c2c(nc3n(-c4ccccc4F)c(-c4ccccc4)cn23)n(C)c1=O | 8.7 | 39.0* | 1.6 | 72.4*
Cc1ccc2nc(C(=O)N3CCOCC3c3[nH]ncc3C)cn2c1 (stereo unspecified) | 4.6 | 5.0 | 4.8 | 13.6
O=C(C1CCC1)N1CC[C@@H]2Oc3ccccc3S(=O)(=O)N(Cc3ccccc3)[C@H]2CC1 | 2.8 | 0.1 | 11.2 | 12.7
O=C(/C=C/c1ccc2c(c1)OCO2)Nc1nc2n(n1)C(c1ccccc1)CC(=O)N2 (stereo unspecified) | 61.9* | -9.6 | -14.5 | -45.6
COc1ccc(OC)c(NC(=O)c2ccc3nnc(C)n3c2)c1 | -14.4 | . | -10.5 | -40.2

From PubChem
